The list is not random: actives were taken first. Their share in the collection is about 31%.
CYP2C19 inh – blockers of cytochrome P450 2C19 activity – biochemical, luminescence, ADME assay, primary screen | P33261 | CYP2C19 Supersomes, luciferin-H EGE luminescence, 30 min | inhibition, % at 5 µM | 21% of 96,000 active;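 active means CYP2C19 inhibition above a set limit at 5 µM in the primary screen, cut at about 50% in these data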;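 further: plate controls were negative control wells for no effect and 2.5 mM tranylcypromine positive control for full effect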
Target sequence (P33261 whole entry, looked up): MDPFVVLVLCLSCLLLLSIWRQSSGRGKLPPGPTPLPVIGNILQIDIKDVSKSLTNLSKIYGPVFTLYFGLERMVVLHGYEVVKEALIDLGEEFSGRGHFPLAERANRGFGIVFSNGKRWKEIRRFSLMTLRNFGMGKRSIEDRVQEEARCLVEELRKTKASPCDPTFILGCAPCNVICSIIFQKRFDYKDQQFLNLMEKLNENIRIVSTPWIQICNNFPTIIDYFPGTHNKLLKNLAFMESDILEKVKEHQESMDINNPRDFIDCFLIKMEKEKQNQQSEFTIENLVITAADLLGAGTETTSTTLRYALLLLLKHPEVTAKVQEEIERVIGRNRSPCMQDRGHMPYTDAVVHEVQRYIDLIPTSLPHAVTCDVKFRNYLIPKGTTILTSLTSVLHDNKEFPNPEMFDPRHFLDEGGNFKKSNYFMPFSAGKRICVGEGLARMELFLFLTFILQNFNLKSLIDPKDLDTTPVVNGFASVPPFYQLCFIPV
CYP2C9 inh – blockers of cytochrome P450 2C9 activity – biochemical, luminescence, ADME assay, primary screen; P11712; CYP2C9 Supersomes, luciferin-H conversion; inhibition, % at 5 µM; 20% of 96,000 active;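 active means blocking of liver enzyme CYP2C9 beyond about 50% at 5 µM, limit read from the data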
CYP2C19 activ – human CYP2C19 activators, primary screen, biochemical, luminescence. recombinant CYP2C19, luciferin-H EGE luminescence; stronger effect = higher value; 0 = fully inhibited enzyme, 1 = untreated enzyme. 96,000 tested, under 10 active. activation factor at 5 µM;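 active means activation factor of at least 2 at 5 µM in the primary screen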;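 further: 0 = wells with 2.5 mM tranylcypromine and 1 = vehicle-only wells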
CYP2C9 act – human CYP2C9 activators, primary screen, biochemical, luminescence | recombinant CYP2C9, luciferin-H conversion; stronger effect = higher value; factor 1 = untreated enzyme, 0 = blocked | AID 1024, 2008 | 1.4% of 96,000 active | activation factor at 5 µM;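 active means activation factor of 2 or more for CYP2C9 at a 5 µM dose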;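 further: 0 = sulfaphenazole-blocked wells and 1 = vehicle-only wells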
PLAP act – PLAP enzyme activators, biochemical, luminescence, HTS. purified PLAP enzyme, luminescent substrate read-out; stronger effect = higher value. activation fold at 20 µM. 1.2% of 96,000 active; in the data active means activation fold above about 2
Numbers without * were called inactive.

For Cc1ccc(SCCNC(=O)C(C)C)cc1 the results were CYP2C19 inh 11, CYP2C9 inh 8, CYP2C19 activ 0.9, CYP2C9 act 0.9 and PLAP act 0.9.
`CCOc1ccc(NC(=O)N2CCC(n3c(=O)[nH]c4ccccc43)CC2)cc1` gave CYP2C19 inh 28, CYP2C9 inh 66*, CYP2C19 activ 0.7, CYP2C9 act 0.3 and PLAP act 1.6.
`COc1cccc(NC(=O)CSCC(=O)O)c1` gave CYP2C19 inh 12, CYP2C9 inh 12, CYP2C19 activ 0.9, CYP2C9 act 0.9 and PLAP act 1.
For Cc1ccnc(N/C=C(/NC(=O)c2ccccc2)C(=O)N/N=C\c2ccc(F)cc2)n1 the results were CYP2C19 inh -13, CYP2C9 inh 20, CYP2C19 activ 1.1, CYP2C9 act 0.8 and PLAP act 1.2.
For Cc1ccc2nsnc2c1N(S(C)(=O)=O)S(C)(=O)=O the results were CYP2C19 inh 63*, CYP2C9 inh 21, CYP2C19 activ 0.4, CYP2C9 act 0.8 and PLAP act 1.
`COc1ccc(OC)c(NC(=O)CSc2ncccc2C(=O)O)c1` gave CYP2C19 inh -14, CYP2C9 inh -12, CYP2C19 activ 1.1, CYP2C9 act 1.1 and PLAP act 1.2.
Cc1ccc(-c2cc(C(=O)NCc3ccco3)c3ccccc3n2)s1 was read as CYP2C19 inh 13, CYP2C9 inh 23, CYP2C19 activ 0.9, CYP2C9 act 0.8 and PLAP act 1.
`CCCCCn1c(CN2CCN(c3cccc(Cl)c3)CC2)nc2c1c(=O)[nH]c(=O)n2C` gave CYP2C19 inh 44, CYP2C9 inh 59*, CYP2C19 activ 0.6, CYP2C9 act 0.4 and PLAP act 1.9.
O=S(=O)(/N=C(/Nc1cc(N2CCOCC2)ncn1)c1ccc(F)cc1)c1ccccc1 was read as CYP2C19 inh 2, CYP2C9 inh -13, CYP2C19 activ 1, CYP2C9 act 1.1 and PLAP act 2.1*.
For CCOC(=O)N1CCN(C(=O)c2ccc(N(Cc3ccc(C)cc3)S(C)(=O)=O)cc2)CC1 the results were CYP2C19 inh 65*, CYP2C9 inh 86*, CYP2C19 activ 0.3, CYP2C9 act 0.1 and PLAP act 1.6.
Screening O=C(CCC1(C(=O)O)CCC(=O)NC1)NCc1ccccc1 (stereo not given) returned CYP2C19 inh 3, CYP2C9 inh -4, CYP2C19 activ 1, CYP2C9 act 1 and PLAP act 1.
O=C(c1ccccc1Cl)N(C(=O)c1ccccc1Cl)c1nccc(-c2cccs2)n1 was read as CYP2C19 inh 35, CYP2C9 inh 77*, CYP2C19 activ 0.6, CYP2C9 act 0.2 and PLAP act 1.
For N#CCCCSC1=C(C#N)C(c2ccccc2Cl)CC(=O)N1 (stereo not given) the results were CYP2C19 inh 88*, CYP2C9 inh 35, CYP2C19 activ 0.1, CYP2C9 act 0.7 and PLAP act 1.
Screening O=C(NCc1ccco1)c1csc2c1CCCCC2 returned CYP2C19 inh 43, CYP2C9 inh -317, CYP2C19 activ 0.6, CYP2C9 act 4.2* and PLAP act 1.1.
Screening CCOC(=O)C(Cc1c[nH]c2ccccc12)NC(=O)c1ccco1 (stereo not given) returned CYP2C19 inh 78*, CYP2C9 inh 72*, CYP2C19 activ 0.2, CYP2C9 act 0.3 and PLAP act 1.2.
For CCc1c(C)nc(N)n2c(SCC(=O)Nc3ccccc3)nnc12 the results were CYP2C19 inh 14, CYP2C9 inh 18, CYP2C19 activ 0.9, CYP2C9 act 0.8 and PLAP act 0.9.
C=CCc1cccc2cc(C(=O)O)c(=O)oc12 was read as CYP2C19 inh -3, CYP2C9 inh -8, CYP2C19 activ 1, CYP2C9 act 1.1 and PLAP act 0.8.
COc1cccc(NC(=O)NC2CCN(Cc3nnnn3Cc3ccc(F)cc3)CC2)c1 was read as CYP2C19 inh 12, CYP2C9 inh 42, CYP2C19 activ 0.9, CYP2C9 act 0.6 and PLAP act 2.1*.
For CC[C@H](C)[C@H](NC(=O)c1ccc(Cl)cc1)C(=O)OCC(=O)c1ccc2c(c1)NC(=O)CO2 the results were CYP2C19 inh 46, CYP2C9 inh 56*, CYP2C19 activ 0.5, CYP2C9 act 0.4 and PLAP act 1.5.
`O=C1CC(c2ccco2)Cc2nc(NCC3CCCO3)ncc21` (stereo not given) gave CYP2C19 inh 12, CYP2C9 inh 4, CYP2C19 activ 0.9, CYP2C9 act 1 and PLAP act 1.
CCc1nnc(NC(=O)C2CC(=O)N(Cc3ccco3)C2)s1 (stereo not given) was read as CYP2C19 inh 0, CYP2C9 inh 2, CYP2C19 activ 1, CYP2C9 act 1 and PLAP act 1.1.
COc1ccc(-c2noc(-c3ccccc3F)n2)cc1 was read as CYP2C19 inh 10, CYP2C9 inh 59*, CYP2C19 activ 0.9, CYP2C9 act 0.4 and PLAP act 0.8.
`COCCNC(=O)c1cc2c(=O)n3cccc(C)c3nc2n(Cc2ccncc2)c1=N` gave CYP2C19 inh 51*, CYP2C9 inh 39, CYP2C19 activ 0.5, CYP2C9 act 0.6 and PLAP act 1.2.
For CCCCn1c(SCc2nc(N)nc(Nc3ccccc3C)n2)nc2ccccc2c1=O the results were CYP2C19 inh 87*, CYP2C9 inh 99*, CYP2C19 activ 0.1, CYP2C9 act 0 and PLAP act 1.5.
COc1ccc(-c2nnn(Cc3nn[nH]n3)n2)cc1OC was read as CYP2C19 inh 20, CYP2C9 inh 58*, CYP2C19 activ 0.8, CYP2C9 act 0.4 and PLAP act 1.1.
CCCCSc1nc2c(cnn2-c2ccc(Cl)cc2)c(=O)[nH]1 was read as CYP2C19 inh 1, CYP2C9 inh 29, CYP2C19 activ 1, CYP2C9 act 0.7 and PLAP act 1.2.
For CCCS(=O)(=O)N1CCCC(C(=O)N2CCN(C(=O)OCC)CC2)C1 (stereo not given) the results were CYP2C19 inh -12, CYP2C9 inh -4, CYP2C19 activ 1.1, CYP2C9 act 1 and PLAP act 1.
CC1(C)CC(=O)c2cc(OCC(=O)NCCCN3CCN(c4ccccc4F)CC3)ccc2O1 was read as CYP2C19 inh 30, CYP2C9 inh 40, CYP2C19 activ 0.7, CYP2C9 act 0.6 and PLAP act 1.4.
`Cc1cccc(NC(=S)N(C)C2(c3ccccc3Cl)CCCCC2=O)c1` (stereo not given) gave CYP2C19 inh 97*, CYP2C9 inh 68*, CYP2C19 activ 0, CYP2C9 act 0.3 and PLAP act 0.8.

Assay outcomes deposited in PubChem by Sanford-Burnham Center for Chemical Genomics.
